Compound activity (PubChem BioAssay)
Pf Dd2 growth: inhibitors of Plasmodium falciparum Dd2 growth. P. falciparum Dd2 growth, SYBR Green, 72 h; stronger effect = lower value. activity change, % at 10 µM. 2.3% of 94,000 active; in the data active = activity change below about -80%; inconclusive = no clear call, values can overlap the other calls
C diff growth: C. difficile growth inhibition | AID 1259249 | growth activity, negative = inhibition, % at 16 µg/mL (by protocol) | Clostridium difficile clinical isolate growth, OD600, 24 h; stronger effect = lower value | 0.25% of 86,000 active;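 active = mean growth activity at or below -80% and every replicate also at or below -80%; inconclusive = mean at or below -80% but some replicate above -80%; inactive = mean growth activity above -80%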
T cruzi growth: T. cruzi proliferation inhibition; inhibition, % at 8.34 µM; 5.9% of 77,000 active; T. cruzi beta-gal in NIH3T3, GalScreen luminescence, 90 h;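 active = mean inhibition above about 93%, with at least 55% of replicates each passing it, limit read from the data, passing the limit was not always enough; inconclusive = only one of those two conditions holds; inactive = neither condition holds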
Hits are given with their value; . = inactive; ? = inconclusive; / = no result shown. Most compounds without a hit are left out; they make up all but 6.8% or so of the library.

SMILES | Pf Dd2 growth | C diff growth | T cruzi growth
C(=C\c1ccc(C2[C@@H]3CN(Cc4ccc5c(c4)OCO5)C[C@H]2N3)cc1)/c1ccccc1 (stereo partly specified) | ? | -99 | /
CO[C@H]1CN(C)C(=O)c2cc(NC(=O)c3nc4ccccc4s3)ccc2OC[C@H](C)NC[C@H]1C | . | / | .
CO[C@@H]1CN(C)C(=O)c2cc(NC(=O)NC(C)C)ccc2OC[C@H](C)N(C)C[C@@H]1C | . | . | .
CCCC#Cc1ccc([C@@H]2[C@@H](CO)N3CCCCN(Cc4ccncc4)C[C@@H]23)cc1 | . | . | .
CC=Cc1ccc2n(c1=O)C[C@H]1[C@H](CO)[C@@H](C(=O)N(C)C)N(Cc3cccc(F)c3)[C@@H]21 (mixture of isomers) | / | . | .
COc1cccc(-c2ccc3c(c2)[C@@H]2[C@@H](CCN2C(=O)C2CC2)[C@@H](CO)N3)c1 | . | . | /
COc1ccc(CN(C)C[C@H]2OCCCC[C@H](C)Oc3ccc(NC(=O)Nc4ccc(F)cc4)cc3C(=O)N([C@H](C)CO)C[C@@H]2C)cc1 | . | . | .
CC(=O)N[C@H]1CC[C@@H](CCNC(=O)Nc2ccc(C(F)(F)F)cc2)O[C@H]1CO | . | . | .
CCC(=O)N1[C@H](CO)[C@H](c2ccc(C3=CCCCC3)cc2)[C@H]1CNC1CCCC1 | -90 | . | /
COc1ccc2c3c(n(C)c2c1)[C@H](CO)NCC31CN(C(=O)c2ccc(F)cc2)C1 | . | . | /
COc1ccc(NC(=O)N(C)C[C@H]2Oc3cc(C#CCC(C)C)ccc3S(=O)(=O)N([C@H](C)CO)C[C@@H]2C)cc1 | . | . | .
C[C@H](CO)N1C[C@H](C)[C@H](CN(C)Cc2ccc(Oc3ccccc3)cc2)Oc2ccc(NC(=O)Nc3ccc(C(F)(F)F)cc3)cc2C1=O | -88 | / | .
COc1ccc(CNC(=O)C[C@H]2C=C[C@@H](NS(=O)(=O)c3cccc(OC)c3)[C@@H](CO)O2)cc1 | -91 | . | /
CN(C)CC(=O)Nc1ccc2c(c1)[C@@H]1C[C@H](CC(=O)NCc3ccc4c(c3)OCO4)O[C@H](CO)[C@@H]1O2 | . | . | .
COc1ccc2c3c([nH]c2c1)[C@H](CO)N(Cc1nccs1)CC31CN(Cc2cccnc2)C1 | -88 | . | /
COC(=O)C[C@H]1CC[C@H]2[C@@H](COc3ccc(NC(=O)c4cnccn4)cc3C(=O)N2C)O1 | . | . | .
C[C@@H]1CN([C@@H](C)CO)C(=O)c2cc(NC(=O)Nc3cccc4ccccc34)ccc2O[C@@H]1CN(C)C(=O)Nc1ccc(C(F)(F)F)cc1 | . | . | .
C[C@H]1CN([C@@H](C)CO)C(=O)Cc2cc(NC(=O)Nc3cccc4ccccc34)ccc2O[C@H]1CN(C)Cc1ccc(C(F)(F)F)cc1 | . | . | .
COc1ccccc1NC(=O)N1CCCCN2[C@@H](CO)[C@@H](c3ccc(C#CC4CCCC4)cc3)[C@@H]2C1 | . | . | .
C[C@H](CO)N1C[C@H](C)[C@H](CN(C)C(=O)Nc2cc(F)ccc2F)Oc2cc(-c3cccc(F)c3)ccc2S1(=O)=O | . | . | .
C[C@@H]1CN([C@H](C)CO)C(=O)c2cc(NC(=O)NC3CCCCC3)ccc2O[C@@H](C)CCCCO[C@@H]1CN(C)C(=O)NC1CCCCC1 | . | . | .
COc1ccc(CNC(=O)C[C@@H]2C=C[C@H](NS(=O)(=O)c3cccc(OC)c3)[C@@H](CO)O2)cc1 | / | . | /
COc1ccc(CN(C)C[C@@H]2Oc3ccc(NS(=O)(=O)c4ccc(Cl)cc4)cc3CC(=O)N([C@@H](C)CO)C[C@@H]2C)cc1 | . | . | .
COc1ccc(C#Cc2ccc3c(c2)[C@H]2[C@H](CCN2C(=O)C2CCCC2)[C@@H](CO)N3)cc1 | -95 | . | /
COc1cccc(S(=O)(=O)N2CCCCN3[C@@H](CO)[C@@H](c4ccc(C5=CCCCC5)cc4)[C@@H]3C2)c1 | -84.4 | . | .
C[C@H]1CN([C@@H](C)CO)C(=O)Cc2cc(NS(=O)(=O)c3cccs3)ccc2O[C@H]1CN(C)S(=O)(=O)c1cccs1 | . | / | .
